PubChem BioAssay (NCI)
About 83,000 compounds went through this panel and 20% of them were active in at least one assay; those are over-represented in the sample as a whole.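 Interpretation: 100, growth as untreated; towards 0, rising growth inhibition; 0, no net growth; 0 to -100, cell death. Compounds scoring below 10 were considered active.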 The source made the active and inactive calls.

Test system: SF-539 CNS
Assay: NCI-60 one-dose screen, 48 h (100 = growth as untreated, 0 = no growth, -100 = all killed)
Conditions: 10 µM

Compound | growth
COc1ccc(-c2csc(NC(=O)CSc3nc(C)c(-c4ccccc4)n3Nc3ccccc3)n2)cc1 | 72.7% (inactive)
Cc1cccc(C)c1NC(=O)c1sc2nc3c(cc2c1N)C(=O)CCC3 | 101% (inactive)
CC(=O)CSC(C)=O | 95.2% (inactive)
S=C1SCC(c2ccccc2)S1 (stereo unspecified) | 95.7% (inactive)
CC(=O)N(C)c1ccc(Nc2ccc(Nc3ccc(N(C)C(C)=O)cc3)c3c2C(=O)c2ccccc2C3=O)cc1 | 76.3% (inactive)
COc1ccc(CN2CCC(N3CCCC3=O)c3cc(Cl)ccc32)cc1 (stereo unspecified) | 110% (inactive)
CN(C)c1ccc(Cc2ccc(N(C)C)cc2Cl)c(Cl)c1 | 108% (inactive)
Clc1cc2c(c(CSc3nc4ccccc4n4cccc34)c1)OCOC2 | 67.2% (inactive)
CC(=O)n1c(-c2ccc(Cl)c(Cl)c2)cn(-c2ccc(Cl)cc2)c1=O | -33.2% (active)
C#Cc1ccc(-n2c(/C=C/c3ccc4ccccc4n3)nc3ncccc3c2=O)cc1 | -17.6% (active)
CSc1nn(-c2ccccc2)c2ncnc(Oc3ccccc3)c12 | 98% (inactive)
COc1ccc(-c2nc(-c3nc4cc(Cl)c(F)cc4[nH]3)c3ccccn23)cc1 | 92.8% (inactive)
C/C(=N\Nc1nc2ccccc2s1)c1ccncn1 | 40.8% (inactive)
Nc1cc2c(cc1Cl)-c1ccc([N+](=O)[O-])cc1/C2=N\O | 75.9% (inactive)
CN(C)CCN1C(=O)c2cccc3cc(N)cc(c23)C1=O | 33.4% (inactive)
CCCCCCNC(=O)Oc1ccc(/C(=C(/CC)Cc2ccccc2)c2ccc(OCCN3CCCCC3)cc2)cc1 | 91.9% (inactive)
